The list is not random: actives were taken first. Their share in the collection is about 3.5%.
Anthrax LF inh2: anthrax lethal factor protease inhibition | multiplex microsphere protease cleavage assay, LF | inhibition, % at 10 µM | actives 0.12% (n = 360,000) | AID 588501; also: plate controls were buffer without enzyme for full effect and enzyme alone for no effect
BoNT A protease: inhibitors of Botulinum neurotoxin A light chain protease | multiplex microsphere protease substrate cleavage, flow cytometry | inhibition, % at 10 µM | actives 0.17% (n = 360,000); also: plate controls were buffer without enzyme for full effect and enzyme alone for no effect
Autofluor counter: counter-screen for toxin protease inhibitors: compound fluorescence; AID 624483; fluorescence intensity (no concentration beside the values); actives 3.1% (n = 360,000); compound autofluorescence counterscreen, microsphere flow cytometry; stronger effect = higher value; in the data active = fluorescence intensity above about 16000; inconclusive = no clear call, values can overlap the other calls
BoNT F protease: blocks Botulinum neurotoxin F light chain protease | Multiplex microsphere protease cleavage assay, flow cytometry | actives 0.22% (n = 360,000) | AID 588497 | inhibition, % at 10 µM; in the data active = inhibition above about 35%, passing the limit was not always enough; inconclusive = no clear call, values can overlap the other calls; also: plate controls were buffer without enzyme for full effect and enzyme alone for no effect
Starred values were filed as active, the others as inactive; ? = inconclusive. Rule as the data show it, unless noted: active = inhibition above about 30%; inconclusive = no clear call, values can overlap the other calls; inactive = below that.

SMILES	Anthrax LF inh2	BoNT A protease	Autofluor counter	BoNT F protease
CCCCOc1ccc(-c2nc(SCC(N)=O)n[nH]2)cc1	-4	0	20074*	-1
COc1ccc(NC(=O)CSc2nnc(N)s2)cc1S(=O)(=O)N1CCCCC1	-3	4	5989	-8
CC1=CC=CN2C1=NC(=O)CC2(C)C(=O)N(CC(=O)NC1CCCC1)c1cc(C)cc(C)c1 (stereo not drawn)	-2	0	4029	3
COc1ccc(CCNC(=O)COc2cccc(-n3cnnn3)c2)cc1	-7	4	5385	10
CC(NC(=O)C1CCC(=O)N1Cc1ccccc1Cl)c1ccccc1 (stereo not drawn)	-7	1	4075	31
O=C1c2ccccc2S(=O)(=O)N1CC(O)COc1ccc(Br)cc1 (stereo not drawn)	-1	2	16210*	5
Cc1cc(NCCC(C)C)n2nc(C)c(-c3ccccc3)c2n1	-3	-2	24144*	-6
CCN(Cc1ccccc1)S(=O)(=O)c1nc2nc(C)c(C)c(C)n2n1	0	-2	17154*	-4
CCOC(=O)c1c(CN2CCCCC2)n(C)c2cc(Br)c(OC)cc12	0	0	4049	-10
COc1ccc(CNC(=O)C2CC(c3cccc(OC)c3)=NO2)cc1 (stereo not drawn)	-9	9	19613*	9
Cc1ccc(-n2c(Cn3nc(C(F)F)cc3C(F)F)n[nH]c2=S)cc1	2	2	22572*	2
N=c1c(C(=O)NCc2ccc3c(c2)OCO3)cc2c(=O)n3ccccc3nc2n1Cc1cccnc1	3	-1	24844*	-3
CCOC(=O)c1[nH]c2ccccc2c1NC(=O)c1nonc1C	-2	?	21361*	3
CNc1nc(Cl)c(SC)c(NCc2cccc(OC)c2)n1	-1	-4	4483	48*
COc1cc2[nH]c(=O)n(CCCCCC(=O)N3CCN(c4ccccc4)CC3)c(=O)c2cc1OC	-2	6	19560*	9
COc1ccc(/C=C\C(=O)NCc2ccc3c(c2)cc(C)n3C)cc1OC	-63	62*	2367	-98
N[C@@H](Cc1ccccc1)c1nnc(SCc2ccccc2Cl)o1	1	?	19863*	-5
O=C(O)CCn1c(C2CCCCC2)nc2ccccc21	-3	0	10101	1
O=C(c1cc(-c2ccccc2)on1)N1CCN(c2ccccc2)CC1	-2	-3	5656	-5
CN(C(=O)c1ccccc1)C1c2c(ccc3ccccc23)OCC1CO (stereo not drawn)	1	-4	3863	-23
CC(C)CC(=O)Nc1cccc(-c2nc3ccccc3o2)c1	1	0	23031*	-2
COc1ccc(CC(=O)N2CCN(C)CC2)cc1	-2	0	16186*	-2
COCC(=O)N(Cc1cc2ccc(C)cc2[nH]c1=O)c1ccc(OC)cc1	-2	?	23081*	1
COc1cc(OC)cc(C(=O)NC2CCSC2=O)c1 (stereo not drawn)	-2	-1	17088*	-4
N#Cc1nc(-c2ccco2)oc1NCCCN1CCOCC1	-9	0	22603*	0
SMILES	Anthrax LF inh2	BoNT A protease	Autofluor counter	BoNT F protease
CN1C(=O)S/C(=C/c2cccnc2)C1=O	-1	0	21884*	-4
C=CCNC(=O)c1ccc(C(=O)c2ccccc2)cc1	0	0	23162*	2
O=C(Nc1nc2c(F)cc(F)cc2s1)c1ccc([N+](=O)[O-])o1	-8	-1	5742	4
C=CCN1C(=O)CSc2ccc(C(=O)N3CCC4(CC3)OCCO4)cc21	-3	-5	17917*	-8
CC(C)(C)C(=O)N1CCN(c2nc3ccccc3s2)CC1	-1	1	4238	0
COc1ccc2nc(SCC(N)=O)[nH]c2c1	-1	?	22930*	-2
O=C(CCN1C(=O)/C(=C/C=C/c2ccccc2)SC1=S)Nc1nc2ccccc2s1	28	56*	2563	20
O=C1CN(S(=O)(=O)c2cc(Cl)ccc2Cl)CCN1	-2	1	3369	-3
CCc1nc(SCc2cc(Cl)ccc2OC)n[nH]1	0	-4	17236*	-8
CCCc1cc(N2CCCC(C(=O)NCC)C2)n2ncnc2n1 (stereo not drawn)	0	0	20607*	1
CC(=O)Nc1ccc(NC(=O)C2C3C=CC(C3)C2C(=O)O)cc1 (stereo not drawn)	0	3	3975	-9
N#Cc1ccc(C(=O)OCCCc2cc3ccccc3c(=O)o2)cc1	-3	0	3996	-6
N#Cc1c(N)nc(SCC(=O)C23CC4CC(CC(C4)C2)C3)c(C#N)c1-c1ccc(Cl)cc1	1	0	2861	-1
O=C(CN1C(=O)c2ccccc2C1=O)Nc1sc2c(c1C(=O)NCc1ccco1)CCCC2	-1	-2	4418	-8
Cc1cnc(NC(=O)C2CCCO2)s1 (stereo not drawn)	-2	?	16597*	-2
CC(C)c1cccc(-c2csc(C(O)c3ccco3)n2)c1 (stereo not drawn)	0	-1	3064	-8
O=C(c1ccoc1)N1CCN(c2cc(-c3cccc(F)c3)nc3cc(-c4cccc(Cl)c4)nn23)CC1	8	0	2909	-6
CCCCNC(=O)Nc1ccccc1C(=O)Nc1ccc(OC)cc1	-1	0	2230	5
O=C(Nc1ccc2oc(-c3ccncc3)nc2c1)c1cccs1	1	0	3262	9
Cc1cc(C(=O)NCc2ccccc2Br)no1	-1	?	21781*	-3
O=C(c1ccc(CNS(=O)(=O)c2ccccc2)cc1)N1CCN(c2ccccn2)CC1	-6	0	4025	-15
O=C(O)CSc1nnc(-c2ccncc2)n1C1CCCCC1	0	?	19539*	4
Cc1cc(C(F)(F)F)nn1Cc1n[nH]c(=S)n1-c1cccc(Cl)c1	-3	5	15165	7
COC(=O)[C@@]1(Cc2ccc(F)cc2)[C@H]2c3cc(C(=O)N4CCCC4)n(C)c3C[C@H]2CN1C(=O)c1ccccc1	6	0	4468	7
O=C(CCC(=O)c1cccs1)NCc1ccc(Cl)cc1	0	0	2655	-1
SMILES	Anthrax LF inh2	BoNT A protease	Autofluor counter	BoNT F protease
CC12C=CC3(CN(Cc4ccccc4)C(=O)C3C1C(=O)NCc1ccco1)O2 (stereo not drawn)	-13	4	20657*	6
COC(=O)[C@]12CCCCC=C1N(Cc1cccc3ccccc13)C(=O)[C@H](CC(=O)N1CCCC1)C2	-1	0	5828	-1
OC(COc1ccc2cc(Br)ccc2c1)CN1CCCC1 (stereo not drawn)	-4	-3	23249*	-5
Nc1nncn1C(=O)c1cc(Br)ccc1Cl	9	1	9504	-3
Cc1ccc(CNC(=O)CCC(=O)c2cccs2)cc1	-1	2	22864*	2
CCNS(=O)(=O)c1ccc(NC(=S)N2CCc3ccccc32)cc1	-2	-1	5567	-9
O=C(NCc1ccc(F)cc1)c1noc2c1CCCCC2	0	1	10547	5
CCC(=O)Nc1ccc(-c2nnc(SCC(=O)Nc3nccs3)n2C)cc1	-3	6	19859*	11
O=C(Nc1ccc(Cl)cc1)c1nc[nH]c1C(=O)N1CCN(c2ccccc2)CC1	0	0	4014	3
CC(C)C12CN3CCN(CC(C3)C1O)C2 (stereo not drawn)	-2	-2	16737*	-5

Compound activity from PubChem.
